This is an account of results in PubChem BioAssay (Tox21).

Structures are written as SMILES. Values joined by “and” are separate entries in the source; they are usually repeats but may differ in a detail not shown here. Equal entries are not always repeated. Results filed as inconclusive are left out. Active and inactive are the calls of the source. Unless noted, calls come from the whole dose curve.

A short description of assay [1]: Nuclear factor erythroid 2-related factor 2/antioxidant responsive element (Nrf2/ARE) small molecule agonists: qHTS cell viability counter screen in human keratinocytes (AID 1919968; active = well fitted curve in the direction sought with a large enough effect in the repeat runs; an effect the other way counts as inactive or inconclusive; note: nearly all actives have a fitted effect of over 55% in size). In a few lines:
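Cytotoxicity was multiplexed with the Nrf2/ARE luciferase assay in the same wells. Stably transfected HaCaT keratinocytes were treated with test compounds for 23 h at 37 C. Cell viability was then measured by CellTiter-Fluor fluorescence.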
(In general: qHTS replaces the single test concentration by a dilution series.)

Assay [2] can be described thus: Nuclear factor erythroid 2-related factor 2/antioxidant responsive element (Nrf2/ARE) small molecule agonists: luciferase reporter gene qHTS assay in human keratinocytes (AID 1919969; note: nearly all actives have a fitted effect of over 35% in size; note: potency is the fitted concentration of half-maximal effect). (In general: A reporter such as luciferase makes a cellular process visible.)
Assay [3] addresses Gonadotropin-releasing hormone receptor (Homo sapiens) (UniProt P30968). The assay is described as follows: Human gonadotropin-releasing hormone receptor (GnRHR) small molecule agonists, calcium flux assay in GnRHR-HEK293 cells (AID 1920063). Note: nearly all actives have a fitted effect of over 35% in size. The method, boiled down:
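Agonist activity was measured as intracellular calcium flux in HEK293 cells engineered to stably express human GnRHR. After dye loading for 1 hour at 37 C, compounds in DMSO were added and fluorescence was followed for 3 minutes.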
For orientation: Calcium flux is commonly read through the fluorescence of an indicator in the cells.

The target in assay [4] is KiSS-1 receptor (Homo sapiens) (UniProt Q969F8). The assay is described as follows: Human kisspeptin (KISS1R) small molecule agonists, calcium flux assay in KISS1R-HEK293 cells (AID 1920064; active = well fitted curve in the direction sought with a large enough effect in the repeat runs; an effect the other way counts as inactive or inconclusive). The method, boiled down:
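Agonist activity is monitored as intracellular calcium rise in engineered HEK293 cells carrying human KISS1R. Cells are dye-loaded for 1 h at 37 C before compound addition, and fluorescence is recorded for 3 min.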

Assay [5] can be described thus: G protein-coupled receptor (GPCR) small molecule agonists, calcium flux assay: HEK293 wild type cell line counter screen (AID 1920065). The method, boiled down:
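Seed cells, incubate 18 h (37 C, 5% CO2); add calcium dye, 1 h at 37 C; pin-transfer compounds, ATP control or DMSO; read fluorescence 480/540 nm each second for 3 min.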

A short description of assay [6]: p53 small molecule agonists, cell-based qHTS assay with human liver microsomes (AID 1963577).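 Note: p53 response element beta-lactamase reporter cells with liver microsomes plus NADPH.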 The method, boiled down: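 With metabolic activation: human liver microsomes (0.5 mg/mL final) plus NADPH (0.5 mg/mL final) added alongside compounds to p53RE-bla cells; 16 h 37 C exposure; beta-lactamase read by LiveBLAzer fluorescence.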
Assay [7] is described as follows: p53 small molecule agonists, cell-based qHTS assay with rat liver microsomes (AID 1963578). The method, boiled down:
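Metabolic activation by rat liver microsomes and NADPH, each 0.5 mg/mL final, added right after compounds to p53RE-bla reporter cells (4,000/well, plated 5 h earlier). 16 h at 37 C, then LiveBLAzer substrate for 2 h at room temperature in the dark; fluorescence read-out.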

Assay [8] can be described thus: p53 small molecule agonists, cell-based qHTS assay with human liver microsomes: qHTS cell viability counter screen (AID 1963579). Note: nearly all actives have a fitted effect of over 45% in size. The method, boiled down:
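Metabolic activation used human liver microsomes and NADPH, both 0.5 mg/mL final, over 16 hours at 37 C on p53RE-bla cells (4,000/well). Cytotoxicity measured by CellTiter-Glo luminescence, 30 min at room temperature.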

Assay [9] is described as follows: p53 small molecule agonists, cell-based qHTS assay with rat liver microsomes: qHTS cell viability counter screen (AID 1963580). Note: nearly all actives have a fitted effect of over 45% in size. In a few lines:
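Cytotoxicity counter screen: intracellular ATP read by CellTiter-Glo luminescence in the p53 reporter wells. HCT-116 p53RE-bla cells were treated for 16 h at 37 C alongside rat liver microsomes and NADPH, each 0.5 mg/mL final.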

A short description of assay [10]: p53 small molecule agonists, cell-based qHTS assay: qHTS cell viability counter screen (AID 1963581). Note: nearly all actives have a fitted effect of over 45% in size. The method, boiled down:
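Viability was counter-screened in parallel with the p53 agonist reporter by measuring intracellular ATP luminescence in the same HCT-116 p53RE-bla wells after 16 h compound treatment at 37 C.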

Assay [11] in a line: p53 small molecule agonists, cell-based qHTS assay (AID 1963582; active = well fitted activation curve with a large enough effect in the signal ratio in the repeat runs, not every such curve was filed as active; the % refers to the signal ratio). The method, boiled down:
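Cells carrying a p53-responsive bla reporter are treated with test compounds for 16 h at 37 C; beta-lactamase activity is then detected with LiveBLAzer B/G FRET substrate after 2 h at room temperature.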

Assay [12] deals with 5-hydroxytryptamine receptor 2A (Homo sapiens) (UniProt P28223). The assay is described as follows: 5-hydroxytryptamine receptor 2A (HTR2A) small molecule antagonists, cell-based qHTS assay (AID 1963586). Note: nearly all actives have a fitted effect of over 45% in size. The method, boiled down: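 CHO cells stably expressing human HTR2A were plated for 18 h at 37 C, then loaded with calcium dye for 1 h. Compounds were preincubated 5 min at room temperature before DOI (4 nM solution) was added. Kinetic fluorescence was read for 3 min.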
5-hydroxytryptamine receptor 2A (Homo sapiens), sequence (P28223 whole entry, looked up): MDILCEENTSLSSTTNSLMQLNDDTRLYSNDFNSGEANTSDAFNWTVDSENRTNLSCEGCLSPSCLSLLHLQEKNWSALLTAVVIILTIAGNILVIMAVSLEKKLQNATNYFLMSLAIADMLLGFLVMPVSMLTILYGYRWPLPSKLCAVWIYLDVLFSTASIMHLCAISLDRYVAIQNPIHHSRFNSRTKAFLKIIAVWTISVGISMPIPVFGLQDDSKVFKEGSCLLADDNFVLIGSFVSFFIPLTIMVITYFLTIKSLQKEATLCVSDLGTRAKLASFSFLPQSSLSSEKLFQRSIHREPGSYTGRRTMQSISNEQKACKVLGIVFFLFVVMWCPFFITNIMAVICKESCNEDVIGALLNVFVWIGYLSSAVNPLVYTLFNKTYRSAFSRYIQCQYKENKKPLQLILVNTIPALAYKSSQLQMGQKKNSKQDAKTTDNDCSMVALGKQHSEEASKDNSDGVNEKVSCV

The target is the same in assay [13]. The assay is described as follows: 5-hydroxytryptamine receptor 2A (HTR2A) small molecule agonists, cell-based qHTS assay (AID 1963587). Note: nearly all actives have a fitted effect of over 30% in size. In a few lines: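 Kinetic calcium-flux fluorescence (2 min, 1 sec intervals) after compound addition in agonist mode. HTR2A-CHO cells were cultured 18 h, then dye-loaded 1 h at 37 C.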
For assay [14], the target named is Muscarinic acetylcholine receptor M1 (Homo sapiens) (UniProt P11229). In words: Cholinergic receptor muscarinic 1 (CHRM1) small molecule antagonists, cell-based qHTS assay (AID 1963588). Note: nearly all actives have a fitted effect of over 40% in size. In a few lines: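 Compounds were tested at 15 concentrations in three independent runs. Dye-loaded CHRM1-CHO cells were exposed 5 min at room temperature before stimulation by acetylcholine added at 50nM. Intracellular calcium was read kinetically on FDSS for 3 min.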
Muscarinic acetylcholine receptor M1 (Homo sapiens), sequence (P11229 whole entry, looked up): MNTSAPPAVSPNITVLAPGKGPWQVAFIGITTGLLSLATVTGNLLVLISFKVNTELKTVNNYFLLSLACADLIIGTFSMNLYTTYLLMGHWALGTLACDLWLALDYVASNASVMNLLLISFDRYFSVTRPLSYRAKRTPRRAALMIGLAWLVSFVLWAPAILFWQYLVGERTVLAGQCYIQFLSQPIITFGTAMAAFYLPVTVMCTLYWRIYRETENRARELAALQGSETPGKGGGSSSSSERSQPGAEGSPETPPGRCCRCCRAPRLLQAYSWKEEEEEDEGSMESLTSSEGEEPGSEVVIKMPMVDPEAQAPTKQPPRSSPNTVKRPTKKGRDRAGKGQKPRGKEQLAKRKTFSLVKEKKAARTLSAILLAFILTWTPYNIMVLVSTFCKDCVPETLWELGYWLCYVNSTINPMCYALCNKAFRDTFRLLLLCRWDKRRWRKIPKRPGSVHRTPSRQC

The target is the same in assay [15]. The assay is described as follows: Cholinergic receptor muscarinic 1 (CHRM1) small molecule agonists, cell-based qHTS assay (AID 1963589). Note: nearly all actives have a fitted effect of over 35% in size. The method, boiled down: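 Cells were plated and incubated 18 h at 37 C/5% CO2, loaded with calcium dye for 1 h at 37 C, then treated with compounds in DMSO. Fluorescence was recorded kinetically at 1 sec intervals.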
Assay [16] is described as follows: cAMP Responsive Elements (CRE) small molecule agonists, cell-based qHTS assay (AID 1963590). The method, boiled down:
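Cells carrying a CRE-driven beta-lactamase reporter (HEK 293T) are seeded, incubated overnight (18 h), and treated with test compounds for 3 h at 37 C; reporter activity is then detected with a FRET substrate after 2 h at room temperature.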

Assay [17] can be described thus: cAMP Responsive Elements (CRE) small molecule antagonists, cell-based qHTS assay (AID 1963591; active = well fitted inhibition curve with a large enough effect in the signal ratio in the repeat runs, not every such curve was filed as active; the % refers to the signal ratio). In a few lines: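 Cells (CRE-bla HEK 293T, DMEM with 10% dialyzed FBS and 25 mM HEPES) are seeded and incubated 18 h. Compounds are added with NKH477 agonist at 0.25 uM final for 3 h, then FRET substrate for 2 h.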
Assay [18] deals with Beta-2 adrenergic receptor (Homo sapiens) (UniProt P07550). In words: Adrenergic beta2 receptor (ADRB2) small molecule antagonists, cell-based qHTS assay (AID 1963592). Note: series mostly up to about 92 µM; nearly all actives have a fitted effect of over 50% in size. The method, boiled down: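 Assay format: CHO-ADRB2 cells, 18-20hr seeding at 37C/5% CO2, then compound plus 1nM isoproterenol agonist mix for 0.5hr RT. Homogeneous time-resolved fluorescence cAMP detection after 1hr, expressed as 665/615 nm ratio.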
Beta-2 adrenergic receptor (Homo sapiens), sequence (P07550 whole entry, looked up): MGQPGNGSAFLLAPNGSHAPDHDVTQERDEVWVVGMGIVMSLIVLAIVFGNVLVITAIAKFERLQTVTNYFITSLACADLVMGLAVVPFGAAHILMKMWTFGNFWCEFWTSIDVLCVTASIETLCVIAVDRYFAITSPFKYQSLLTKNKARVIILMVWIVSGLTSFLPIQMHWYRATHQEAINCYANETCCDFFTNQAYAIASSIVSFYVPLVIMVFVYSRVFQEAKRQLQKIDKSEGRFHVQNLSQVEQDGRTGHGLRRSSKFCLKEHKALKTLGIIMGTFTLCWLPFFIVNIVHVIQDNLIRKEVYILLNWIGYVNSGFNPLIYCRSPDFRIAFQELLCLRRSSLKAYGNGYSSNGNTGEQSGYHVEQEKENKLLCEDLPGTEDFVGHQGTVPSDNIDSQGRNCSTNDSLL

Assay [19] concerns the target D(2) dopamine receptor (Homo sapiens) (UniProt P14416). The assay is described as follows: Dopamine D2 receptor (DRD2) small molecule agonists, cell-based qHTS assay (AID 1963594). Note: nearly all actives have a fitted effect of over 35% in size. In a few lines: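 cAMP accumulation in DRD2-HEK293 cells measured by HTRF after 1 h detection; compounds added 10 min before NKH477 (200nM […]) forskolin-analogue stimulation, 30 min at room temperature, with Ro20-1724 present at 0.1 mM final.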

For assay [20] the target is unchanged. The assay is described as follows: Dopamine D2 receptor (DRD2) small molecule antagonists, cell-based qHTS assay (AID 1963595; active = well fitted inhibition curve with a large enough effect in the signal ratio in the repeat runs, with a control signal flat; the % refers to the signal ratio). In a few lines: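 Human DRD2 antagonist qHTS measuring cAMP by HTRF. The cells are exposed to compound for 10 min, then to NKH477 (200 nM) and quinpirole (12 nM) for 30 min at RT, with Ro20-1724 (0.1 mM) present throughout.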

D(2) dopamine receptor (Homo sapiens), sequence (P14416 whole entry, looked up): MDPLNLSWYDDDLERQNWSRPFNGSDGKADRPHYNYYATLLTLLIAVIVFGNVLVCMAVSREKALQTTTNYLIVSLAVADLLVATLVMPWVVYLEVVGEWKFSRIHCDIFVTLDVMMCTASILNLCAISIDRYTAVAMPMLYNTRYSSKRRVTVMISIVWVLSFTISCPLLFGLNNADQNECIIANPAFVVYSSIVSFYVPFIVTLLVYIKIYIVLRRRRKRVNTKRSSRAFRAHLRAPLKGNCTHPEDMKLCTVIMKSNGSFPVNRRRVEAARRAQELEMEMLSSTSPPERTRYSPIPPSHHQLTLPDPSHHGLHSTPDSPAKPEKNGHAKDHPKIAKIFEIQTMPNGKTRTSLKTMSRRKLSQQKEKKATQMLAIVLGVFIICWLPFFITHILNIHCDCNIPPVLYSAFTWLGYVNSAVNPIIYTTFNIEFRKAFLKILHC
Gonadotropin-releasing hormone receptor (Homo sapiens), sequence (P30968 whole entry, looked up): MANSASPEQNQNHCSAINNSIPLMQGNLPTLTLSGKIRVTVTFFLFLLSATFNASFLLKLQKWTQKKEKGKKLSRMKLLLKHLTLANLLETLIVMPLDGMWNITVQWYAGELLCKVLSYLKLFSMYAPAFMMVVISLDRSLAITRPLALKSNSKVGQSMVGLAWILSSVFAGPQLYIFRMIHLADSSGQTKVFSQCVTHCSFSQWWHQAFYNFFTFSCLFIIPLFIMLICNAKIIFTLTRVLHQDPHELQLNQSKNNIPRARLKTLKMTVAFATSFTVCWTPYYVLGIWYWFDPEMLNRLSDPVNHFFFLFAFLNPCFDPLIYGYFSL
KiSS-1 receptor (Homo sapiens), sequence (Q969F8 whole entry, looked up): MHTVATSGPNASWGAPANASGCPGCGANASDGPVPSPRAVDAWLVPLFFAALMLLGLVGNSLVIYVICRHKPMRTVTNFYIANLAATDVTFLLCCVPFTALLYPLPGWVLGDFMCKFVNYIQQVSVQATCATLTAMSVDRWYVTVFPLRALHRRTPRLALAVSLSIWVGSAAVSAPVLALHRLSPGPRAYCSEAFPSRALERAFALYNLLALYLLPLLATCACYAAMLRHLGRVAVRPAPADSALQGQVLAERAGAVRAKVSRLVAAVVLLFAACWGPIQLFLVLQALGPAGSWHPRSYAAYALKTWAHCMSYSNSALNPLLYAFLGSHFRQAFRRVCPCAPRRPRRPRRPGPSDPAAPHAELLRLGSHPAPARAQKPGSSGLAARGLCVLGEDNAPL

In the case of `Cc1ccc(N=C=O)cc1N=C=O`, the Potency entry in assay [1], in [3], in assay [4], in [5], in assay [6] and in assay [7] was “inactive” each time. The Potency result in assay [8], in assay [9], in [10], in [11], in assay [12] and in [13] was “inactive” throughout. In addition, the Potency entry in assay [14], in assay [15], in [16], in assay [17], in [18] and in assay [19] was “inactive” in each case. In addition, in assay [20], the Potency entry is “inactive”. The Potency in [2] is 62.7 µM (active) and 48.6 µM (active).
For `CC1(C)CC(=O)CC(C)(C)N1[O]`, the Potency entry in [1], in [2], in assay [3], in assay [4], in [5] and in assay [6] was “inactive” throughout. Besides, the Potency result in [7], in assay [8], in assay [9], in assay [10], in assay [11] and in assay [12] was “inactive” throughout. In addition, the Potency result in [13], in assay [14], in assay [15], in assay [16], in [17] and in assay [18] was “inactive” each time. For the same compound, the Potency entry in assay [19] and in assay [20] was “inactive” throughout.
In the case of `CCCCCCCCCCCCBr`, the Potency result in [1], in assay [2], in [3], in assay [4], in assay [5] and in assay [6] was “inactive” throughout. Further, the Potency result in [7], in [8], in assay [9], in assay [10], in assay [11] and in [12] was “inactive” each time. Besides, the Potency entry in [13], in assay [14], in assay [15], in assay [16], in assay [17] and in [18] was “inactive” throughout. In addition, the Potency result in [19] and in [20] was “inactive” each time.
As to `N#CCC#N`, the Potency entry in assay [1], in [3], in [4], in assay [5], in assay [6] and in assay [7] was “inactive” in each case. The Potency result in assay [8], in assay [9], in assay [10], in [11], in assay [12] and in assay [13] was “inactive” in each case. In addition, the Potency entry in [14], in [15], in [16], in assay [17], in assay [18] and in assay [19] was “inactive” in each case. For the same compound, the Potency result in assay [20] was “inactive”. In assay [2], the Potency is 61.1 µM (active).
Turning to `c1ccc(CN2CCNCC2)cc1`, the Potency result in assay [1], in assay [2], in assay [3], in assay [4], in assay [5] and in [6] was “inactive” throughout. For the same compound, the Potency entry in [7], in assay [8], in [9], in assay [10], in assay [11] and in assay [12] was “inactive” throughout. The Potency result in assay [13], in assay [14], in assay [15], in assay [16], in [17] and in [18] was “inactive” in each case. Further, the Potency result in [19] and in [20] was “inactive” throughout.
In the case of `NCCOS(=O)(=O)O`, the Potency entry in assay [1], in assay [2], in assay [3], in assay [4], in assay [5] and in [6] was “inactive” throughout. Also, the Potency result in assay [7], in [8], in assay [9], in [10], in assay [11] and in assay [12] was “inactive” each time. Further, the Potency entry in assay [13], in assay [14], in assay [15], in [16], in assay [17] and in [18] was “inactive” in each case. The Potency entry in [19] and in assay [20] was “inactive” throughout.
Turning to `CCC(Cl)[N+](=O)[O-]` (stereo not given), the Potency entry in assay [1], in [2], in [3], in [4], in assay [5] and in [6] was “inactive” in each case. In addition, the Potency entry in [7], in assay [8], in assay [9], in assay [10], in [11] and in [12] was “inactive” each time. Further, the Potency result in assay [13], in assay [14], in assay [15], in [16], in [17] and in [18] was “inactive” each time. The Potency entry in assay [19] and in [20] was “inactive” each time.
